# Key:
# Experiment in all cases: DAPPL (digital affinity profiling via proximity ligation, sequencing); 10 mM Tris-HCl pH 7.5, 50 mM NaCl, 1 mM DTT, 4% glycerol, room temperature, 30 min; GST-TFs on glutathione beads, 16-mer random dsDNA library, 0.1% formaldehyde crosslink after washing; high values mean tight binding
# FLI1 = target: T1, FLI1 (Homo sapiens, UniProt Q01543 1-452); details: protein: recombinant; tags: N-terminal GST; dsDNA, one strand shown
# T1 sequence: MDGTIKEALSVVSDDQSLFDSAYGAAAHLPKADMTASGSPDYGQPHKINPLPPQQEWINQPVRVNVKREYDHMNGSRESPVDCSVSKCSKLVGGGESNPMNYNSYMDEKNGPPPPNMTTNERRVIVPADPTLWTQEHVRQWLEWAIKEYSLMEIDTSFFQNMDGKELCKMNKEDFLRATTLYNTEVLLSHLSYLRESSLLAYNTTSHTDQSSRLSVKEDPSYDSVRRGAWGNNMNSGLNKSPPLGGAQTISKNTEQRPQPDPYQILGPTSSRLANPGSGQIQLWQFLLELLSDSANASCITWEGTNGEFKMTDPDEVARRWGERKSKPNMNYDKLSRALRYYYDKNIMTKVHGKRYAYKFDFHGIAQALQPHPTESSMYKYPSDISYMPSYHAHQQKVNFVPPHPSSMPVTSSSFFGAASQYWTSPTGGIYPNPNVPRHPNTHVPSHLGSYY
# Outline: (§1)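 Pools of DNA-barcoded human transcription factors, expressed in yeast as GST fusions on glutathione beads and combined with a tag-only sample, were incubated with 200 nmole of a 16-mer random double-stranded DNA library. Incubation took 30 min at room temperature in Tris/NaCl/DTT/glycerol buffer and was followed by washing, 0.1% formaldehyde crosslinking, proximity ligation (BsaI/T4 ligase, 1 h, 37 °C), PCR amplification and sequencing on an Illumina NextSeq500. Binding signal is the ratio of a hexamer's read frequency for a factor to its frequency for the tag-only sample.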
# ELK1 = target: T2, ELK1 (Homo sapiens, UniProt P19419 1-428); details: protein: recombinant; tags: N-terminal GST; dsDNA, one strand shown
# T2 sequence: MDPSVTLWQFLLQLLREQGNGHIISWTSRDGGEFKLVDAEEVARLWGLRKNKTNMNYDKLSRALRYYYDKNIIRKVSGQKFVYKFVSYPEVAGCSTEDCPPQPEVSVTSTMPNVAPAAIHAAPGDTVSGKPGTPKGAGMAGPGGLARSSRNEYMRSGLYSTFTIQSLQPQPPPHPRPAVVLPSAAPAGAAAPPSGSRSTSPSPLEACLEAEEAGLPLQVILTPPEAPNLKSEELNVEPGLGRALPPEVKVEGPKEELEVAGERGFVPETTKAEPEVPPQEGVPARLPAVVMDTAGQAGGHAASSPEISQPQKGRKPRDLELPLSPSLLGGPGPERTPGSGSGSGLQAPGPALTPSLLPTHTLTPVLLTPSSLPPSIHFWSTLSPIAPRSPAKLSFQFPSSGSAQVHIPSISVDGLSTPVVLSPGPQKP
# Outline: as §1
# GABPA = target: T3, GABPA (Homo sapiens, UniProt Q06546 1-454); details: protein: recombinant; tags: N-terminal GST; dsDNA, one strand shown
# T3 sequence: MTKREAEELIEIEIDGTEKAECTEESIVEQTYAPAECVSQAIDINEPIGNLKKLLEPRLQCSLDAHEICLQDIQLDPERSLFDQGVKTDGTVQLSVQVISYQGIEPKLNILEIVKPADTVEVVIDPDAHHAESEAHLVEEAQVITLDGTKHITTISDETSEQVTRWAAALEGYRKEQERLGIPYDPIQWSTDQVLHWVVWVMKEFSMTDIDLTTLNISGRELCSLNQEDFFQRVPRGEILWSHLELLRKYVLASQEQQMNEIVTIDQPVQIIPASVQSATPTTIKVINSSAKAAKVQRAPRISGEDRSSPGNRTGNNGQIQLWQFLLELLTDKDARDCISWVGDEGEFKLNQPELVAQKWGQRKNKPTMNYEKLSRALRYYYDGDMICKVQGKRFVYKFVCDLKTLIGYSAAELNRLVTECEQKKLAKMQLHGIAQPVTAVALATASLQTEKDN
# Outline: as §1
# ERG = target: T4, ERG (Homo sapiens, UniProt P11308 1-479); details: protein: recombinant; tags: N-terminal GST; dsDNA, one strand shown
# T4 sequence: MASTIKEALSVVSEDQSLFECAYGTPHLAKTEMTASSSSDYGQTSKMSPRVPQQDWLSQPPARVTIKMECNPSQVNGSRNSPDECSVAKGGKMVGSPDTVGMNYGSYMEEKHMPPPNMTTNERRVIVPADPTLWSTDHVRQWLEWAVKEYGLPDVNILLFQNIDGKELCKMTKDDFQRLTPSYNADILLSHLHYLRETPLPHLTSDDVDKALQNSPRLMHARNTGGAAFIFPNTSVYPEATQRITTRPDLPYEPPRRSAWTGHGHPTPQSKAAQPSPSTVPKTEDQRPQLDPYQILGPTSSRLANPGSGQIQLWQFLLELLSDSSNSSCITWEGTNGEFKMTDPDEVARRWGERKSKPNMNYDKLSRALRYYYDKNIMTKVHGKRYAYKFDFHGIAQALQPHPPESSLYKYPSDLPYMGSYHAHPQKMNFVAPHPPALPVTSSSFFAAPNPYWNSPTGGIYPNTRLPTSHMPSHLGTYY
# Outline: as §1
# ELF1 = ELF1 (Homo sapiens, UniProt P32519 1-619); details: protein: recombinant; tags: N-terminal GST; dsDNA, one strand shown
# Chain of ELF1 (P32519 whole entry): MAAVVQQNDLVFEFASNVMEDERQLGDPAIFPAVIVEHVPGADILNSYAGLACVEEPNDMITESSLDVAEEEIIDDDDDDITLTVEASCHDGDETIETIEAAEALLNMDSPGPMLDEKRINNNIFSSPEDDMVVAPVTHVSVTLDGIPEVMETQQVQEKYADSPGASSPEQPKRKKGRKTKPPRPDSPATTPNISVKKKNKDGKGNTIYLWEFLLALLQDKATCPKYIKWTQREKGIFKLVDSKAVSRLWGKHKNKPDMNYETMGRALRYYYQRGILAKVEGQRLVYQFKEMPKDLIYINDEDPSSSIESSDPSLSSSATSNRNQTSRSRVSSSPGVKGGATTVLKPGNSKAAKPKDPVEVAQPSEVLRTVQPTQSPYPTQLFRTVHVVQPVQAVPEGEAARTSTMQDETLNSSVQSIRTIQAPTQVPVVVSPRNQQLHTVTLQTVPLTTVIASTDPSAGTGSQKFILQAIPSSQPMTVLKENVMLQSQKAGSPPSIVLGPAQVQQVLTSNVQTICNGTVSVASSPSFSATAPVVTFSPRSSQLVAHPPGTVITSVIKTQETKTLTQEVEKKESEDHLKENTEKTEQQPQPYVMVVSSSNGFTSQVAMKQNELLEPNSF
# Outline: as §1
# EHF = target: T5, EHF (Homo sapiens, UniProt Q9NZC4 1-300); details: protein: recombinant; tags: N-terminal GST; dsDNA, one strand shown
# T5 sequence: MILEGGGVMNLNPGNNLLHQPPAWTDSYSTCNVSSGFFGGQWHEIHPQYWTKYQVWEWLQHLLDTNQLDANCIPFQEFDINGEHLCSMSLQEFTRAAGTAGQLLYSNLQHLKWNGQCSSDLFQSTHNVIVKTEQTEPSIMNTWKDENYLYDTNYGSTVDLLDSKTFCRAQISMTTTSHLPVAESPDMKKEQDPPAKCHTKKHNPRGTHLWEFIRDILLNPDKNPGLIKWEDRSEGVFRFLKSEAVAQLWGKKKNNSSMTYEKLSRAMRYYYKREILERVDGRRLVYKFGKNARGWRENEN
# Outline: as §1
# SPI1 = SPI1 (Homo sapiens, UniProt P17947 1-270); details: protein: recombinant; tags: N-terminal GST; dsDNA, one strand shown
# Outline: as §1
# SPIB = SPIB (Homo sapiens, UniProt Q01892 1-262); details: protein: recombinant; tags: N-terminal GST; dsDNA, one strand shown
# Chain of SPIB (Q01892 whole entry): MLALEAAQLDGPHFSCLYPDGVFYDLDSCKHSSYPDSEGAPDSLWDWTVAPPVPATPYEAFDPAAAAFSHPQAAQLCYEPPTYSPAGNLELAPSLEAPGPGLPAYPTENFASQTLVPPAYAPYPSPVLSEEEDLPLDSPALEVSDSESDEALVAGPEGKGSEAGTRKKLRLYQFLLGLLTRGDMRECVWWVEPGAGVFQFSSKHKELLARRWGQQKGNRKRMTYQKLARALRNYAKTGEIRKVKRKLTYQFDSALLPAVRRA
# Outline: as §1
# ELK3 = target: T6, ELK3 (Homo sapiens, UniProt P41970 1-407); details: protein: recombinant; tags: N-terminal GST; dsDNA, one strand shown
# T6 sequence: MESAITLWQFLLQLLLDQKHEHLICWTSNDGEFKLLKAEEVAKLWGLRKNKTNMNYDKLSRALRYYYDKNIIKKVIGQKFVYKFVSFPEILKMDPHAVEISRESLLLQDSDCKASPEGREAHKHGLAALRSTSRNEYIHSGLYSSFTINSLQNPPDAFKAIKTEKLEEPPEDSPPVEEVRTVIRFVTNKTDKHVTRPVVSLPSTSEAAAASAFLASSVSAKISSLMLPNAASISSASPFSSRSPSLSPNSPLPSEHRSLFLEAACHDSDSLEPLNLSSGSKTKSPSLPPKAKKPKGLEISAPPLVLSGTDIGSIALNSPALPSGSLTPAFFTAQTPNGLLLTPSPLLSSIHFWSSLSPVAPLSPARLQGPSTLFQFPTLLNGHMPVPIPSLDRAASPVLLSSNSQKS
# Outline: as §1
# FEV = target: T7, FEV (Homo sapiens, UniProt Q99581 1-238); details: protein: recombinant; tags: N-terminal GST; dsDNA, one strand shown
# T7 sequence: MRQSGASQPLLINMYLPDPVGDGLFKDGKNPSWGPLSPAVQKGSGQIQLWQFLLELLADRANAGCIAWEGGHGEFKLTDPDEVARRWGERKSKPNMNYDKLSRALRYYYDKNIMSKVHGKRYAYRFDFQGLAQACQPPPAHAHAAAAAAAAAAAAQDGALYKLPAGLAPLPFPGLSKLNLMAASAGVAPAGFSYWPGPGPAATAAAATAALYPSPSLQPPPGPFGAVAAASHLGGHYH
# Outline: as §1
# ETV5 = ETV5 (Homo sapiens, UniProt P41161 1-510); details: protein: recombinant; tags: N-terminal GST; dsDNA, one strand shown
# Chain of ETV5 (P41161 whole entry): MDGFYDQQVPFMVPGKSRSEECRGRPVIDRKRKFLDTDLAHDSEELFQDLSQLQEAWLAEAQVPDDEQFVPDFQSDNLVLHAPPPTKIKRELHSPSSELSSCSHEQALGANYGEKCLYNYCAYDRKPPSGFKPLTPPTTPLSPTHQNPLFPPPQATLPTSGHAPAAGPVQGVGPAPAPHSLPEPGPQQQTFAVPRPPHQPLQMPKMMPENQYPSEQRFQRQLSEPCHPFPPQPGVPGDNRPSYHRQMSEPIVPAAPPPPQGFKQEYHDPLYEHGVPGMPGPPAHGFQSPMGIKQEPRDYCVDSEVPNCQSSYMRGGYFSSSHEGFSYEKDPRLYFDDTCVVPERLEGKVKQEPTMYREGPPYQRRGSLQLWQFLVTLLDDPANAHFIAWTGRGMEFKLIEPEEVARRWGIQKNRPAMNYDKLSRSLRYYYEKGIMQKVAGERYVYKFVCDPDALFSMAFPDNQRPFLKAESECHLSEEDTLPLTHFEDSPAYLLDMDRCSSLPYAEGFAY
# Outline: as §1
# HSF1 = HSF1 (Homo sapiens, UniProt Q00613 1-529); details: protein: recombinant; tags: N-terminal GST; chain copies: 3; dsDNA, one strand shown
# Chain of HSF1 (Q00613 whole entry): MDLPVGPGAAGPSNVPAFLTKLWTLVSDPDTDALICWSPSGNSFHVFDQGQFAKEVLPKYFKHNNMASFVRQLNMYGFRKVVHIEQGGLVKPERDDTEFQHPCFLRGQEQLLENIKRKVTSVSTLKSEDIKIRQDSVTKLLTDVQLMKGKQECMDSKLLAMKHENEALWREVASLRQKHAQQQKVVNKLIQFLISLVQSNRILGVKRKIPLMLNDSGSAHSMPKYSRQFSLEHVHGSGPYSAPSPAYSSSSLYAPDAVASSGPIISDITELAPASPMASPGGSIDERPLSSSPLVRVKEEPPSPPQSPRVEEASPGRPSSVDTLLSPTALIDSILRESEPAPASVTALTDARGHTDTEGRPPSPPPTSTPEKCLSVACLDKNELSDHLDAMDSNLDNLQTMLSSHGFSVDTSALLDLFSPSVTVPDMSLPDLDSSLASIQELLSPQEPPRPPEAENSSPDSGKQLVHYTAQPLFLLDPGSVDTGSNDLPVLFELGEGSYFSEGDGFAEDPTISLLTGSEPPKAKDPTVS
# Outline: as §1
# SPIC = target: T8, SPIC (Homo sapiens, UniProt Q8N5J4 1-248); details: protein: recombinant; tags: N-terminal GST; dsDNA, one strand shown
# T8 sequence: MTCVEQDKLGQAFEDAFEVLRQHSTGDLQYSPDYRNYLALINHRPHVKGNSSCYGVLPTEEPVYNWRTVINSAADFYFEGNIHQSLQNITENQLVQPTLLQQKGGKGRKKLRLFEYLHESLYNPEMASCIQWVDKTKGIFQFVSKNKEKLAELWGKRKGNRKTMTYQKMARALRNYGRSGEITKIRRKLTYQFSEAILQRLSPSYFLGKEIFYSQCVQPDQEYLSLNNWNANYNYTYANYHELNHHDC
# Outline: as §1
# ELF4 = ELF4 (Homo sapiens, UniProt Q99607 1-663); details: protein: recombinant; tags: N-terminal GST; dsDNA, one strand shown
# Chain of ELF4 (Q99607 whole entry): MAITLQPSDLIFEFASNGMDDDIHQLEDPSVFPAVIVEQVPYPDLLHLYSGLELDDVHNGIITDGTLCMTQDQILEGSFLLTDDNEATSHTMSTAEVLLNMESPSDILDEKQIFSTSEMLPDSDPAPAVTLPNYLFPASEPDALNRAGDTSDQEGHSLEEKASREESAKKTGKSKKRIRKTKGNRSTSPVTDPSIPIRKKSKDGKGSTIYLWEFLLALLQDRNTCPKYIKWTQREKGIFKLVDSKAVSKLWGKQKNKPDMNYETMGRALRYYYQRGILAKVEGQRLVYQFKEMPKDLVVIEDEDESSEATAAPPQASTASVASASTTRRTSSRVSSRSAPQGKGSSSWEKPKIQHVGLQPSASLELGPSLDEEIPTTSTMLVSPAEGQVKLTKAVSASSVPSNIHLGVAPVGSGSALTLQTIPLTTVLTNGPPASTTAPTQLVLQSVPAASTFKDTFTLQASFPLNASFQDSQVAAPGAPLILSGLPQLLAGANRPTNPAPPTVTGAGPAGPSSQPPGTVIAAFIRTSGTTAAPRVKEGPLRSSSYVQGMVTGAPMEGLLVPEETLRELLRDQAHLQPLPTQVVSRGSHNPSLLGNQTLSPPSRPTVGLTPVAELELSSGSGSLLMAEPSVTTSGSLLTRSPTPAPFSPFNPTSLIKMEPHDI
# Outline: as §1
# ELK4 = target: T9, ELK4 (Homo sapiens, UniProt P28324-2 1-405); details: protein: recombinant; tags: N-terminal GST; dsDNA, one strand shown
# T9 sequence: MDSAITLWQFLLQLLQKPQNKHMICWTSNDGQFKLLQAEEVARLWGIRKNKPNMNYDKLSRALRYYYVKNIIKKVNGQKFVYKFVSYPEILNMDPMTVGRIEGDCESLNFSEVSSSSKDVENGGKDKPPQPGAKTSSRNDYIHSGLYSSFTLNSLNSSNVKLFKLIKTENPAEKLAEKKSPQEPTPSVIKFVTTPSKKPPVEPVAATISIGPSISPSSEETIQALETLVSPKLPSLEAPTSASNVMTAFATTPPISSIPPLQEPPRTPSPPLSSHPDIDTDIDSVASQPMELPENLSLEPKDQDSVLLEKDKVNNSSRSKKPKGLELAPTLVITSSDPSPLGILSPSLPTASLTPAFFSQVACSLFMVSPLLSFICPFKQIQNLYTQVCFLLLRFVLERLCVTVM
# Outline: as §1
# ETV2 = target: T10, ETV2 (Homo sapiens, UniProt O00321 1-342); details: protein: recombinant; tags: N-terminal GST; dsDNA, one strand shown
# T10 sequence: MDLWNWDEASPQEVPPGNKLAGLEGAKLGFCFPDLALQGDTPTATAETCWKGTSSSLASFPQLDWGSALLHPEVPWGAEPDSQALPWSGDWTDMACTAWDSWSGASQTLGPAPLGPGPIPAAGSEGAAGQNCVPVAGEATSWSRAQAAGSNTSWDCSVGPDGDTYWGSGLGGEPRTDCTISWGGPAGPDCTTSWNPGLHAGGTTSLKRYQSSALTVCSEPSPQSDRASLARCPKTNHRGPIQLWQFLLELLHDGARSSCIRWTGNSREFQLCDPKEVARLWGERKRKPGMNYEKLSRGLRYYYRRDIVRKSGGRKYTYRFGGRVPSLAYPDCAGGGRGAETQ
# Outline: as §1
# ELF3 = target: T11, ELF3 (Homo sapiens, UniProt P78545 1-371); details: protein: recombinant; tags: N-terminal GST; dsDNA, one strand shown
# T11 sequence: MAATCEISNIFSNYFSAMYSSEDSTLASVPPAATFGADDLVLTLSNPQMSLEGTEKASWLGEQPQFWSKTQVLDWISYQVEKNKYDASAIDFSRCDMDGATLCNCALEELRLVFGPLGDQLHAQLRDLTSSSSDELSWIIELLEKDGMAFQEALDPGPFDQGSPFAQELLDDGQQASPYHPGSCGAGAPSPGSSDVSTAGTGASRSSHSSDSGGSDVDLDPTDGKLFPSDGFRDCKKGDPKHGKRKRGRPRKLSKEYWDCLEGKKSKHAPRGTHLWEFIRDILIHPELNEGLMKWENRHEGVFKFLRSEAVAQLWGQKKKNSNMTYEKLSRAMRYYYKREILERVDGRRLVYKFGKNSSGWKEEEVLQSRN
# Outline: as §1
# CRX = CRX (Homo sapiens, UniProt O43186 1-299); details: protein: recombinant; tags: N-terminal GST; dsDNA, one strand shown
# Chain of CRX (O43186 whole entry): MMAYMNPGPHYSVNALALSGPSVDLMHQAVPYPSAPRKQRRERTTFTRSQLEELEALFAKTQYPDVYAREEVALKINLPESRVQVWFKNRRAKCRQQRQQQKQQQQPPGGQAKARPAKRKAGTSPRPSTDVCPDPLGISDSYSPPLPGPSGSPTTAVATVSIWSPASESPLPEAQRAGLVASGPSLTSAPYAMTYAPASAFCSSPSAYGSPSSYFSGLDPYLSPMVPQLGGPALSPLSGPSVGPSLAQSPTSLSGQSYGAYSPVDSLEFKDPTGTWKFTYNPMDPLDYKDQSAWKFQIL
# Outline: as §1
# ETV1 = ETV1 (Homo sapiens, UniProt P50549 1-477); details: protein: recombinant; tags: N-terminal GST; dsDNA, one strand shown
# Chain of ETV1 (P50549 whole entry): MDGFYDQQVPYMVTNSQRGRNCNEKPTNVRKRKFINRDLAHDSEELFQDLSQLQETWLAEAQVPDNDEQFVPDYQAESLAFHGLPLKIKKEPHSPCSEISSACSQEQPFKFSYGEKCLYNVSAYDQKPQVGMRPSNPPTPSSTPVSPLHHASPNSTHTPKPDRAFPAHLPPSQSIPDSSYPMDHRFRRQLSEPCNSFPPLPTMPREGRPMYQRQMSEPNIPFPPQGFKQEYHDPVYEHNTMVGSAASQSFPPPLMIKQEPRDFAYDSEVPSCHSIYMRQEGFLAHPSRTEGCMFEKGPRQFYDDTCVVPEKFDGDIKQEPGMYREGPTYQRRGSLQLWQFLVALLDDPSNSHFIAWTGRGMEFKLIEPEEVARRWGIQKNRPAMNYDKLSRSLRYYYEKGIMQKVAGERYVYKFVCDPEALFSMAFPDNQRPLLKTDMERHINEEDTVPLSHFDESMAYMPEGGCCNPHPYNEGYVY
# Outline: as §1
sequence,measurement,setting,value
ATACCC,binding signal,FLI1,"1.18 fold enrichment (6-mer frequency, TF over GST control)"
same,binding signal,ELK1,"1.17 fold enrichment (6-mer frequency, TF over GST control)"
same,binding signal,GABPA,"1.19 fold enrichment (6-mer frequency, TF over GST control)"
same,binding signal,ERG,"1.19 fold enrichment (6-mer frequency, TF over GST control)"
same,binding signal,ELF1,"1.2 fold enrichment (6-mer frequency, TF over GST control)"
same,binding signal,EHF,"1.21 fold enrichment (6-mer frequency, TF over GST control)"
same,binding signal,SPI1,"1.13 fold enrichment (6-mer frequency, TF over GST control)"
same,binding signal,SPIB,"1.14 fold enrichment (6-mer frequency, TF over GST control)"
same,binding signal,ELK3,"1.13 fold enrichment (6-mer frequency, TF over GST control)"
same,binding signal,FEV,"1.17 fold enrichment (6-mer frequency, TF over GST control)"
same,binding signal,ETV5,"1.16 fold enrichment (6-mer frequency, TF over GST control)"
same,binding signal,HSF1,"1 fold enrichment (6-mer frequency, TF over GST control)"
same,binding signal,SPIC,"1.2 fold enrichment (6-mer frequency, TF over GST control)"
same,binding signal,ELF4,"1.13 fold enrichment (6-mer frequency, TF over GST control)"
same,binding signal,ELK4,"1.16 fold enrichment (6-mer frequency, TF over GST control)"
same,binding signal,ETV2,"1.24 fold enrichment (6-mer frequency, TF over GST control)"
same,binding signal,ELF3,"1.16 fold enrichment (6-mer frequency, TF over GST control)"
same,binding signal,CRX,"1.2 fold enrichment (6-mer frequency, TF over GST control)"
same,binding signal,ETV1,"1.23 fold enrichment (6-mer frequency, TF over GST control)"

# — PMC7862700, “An all-to-all approach to the identification of sequence-specific readers for epigenetic DNA modifications on cytosine”
